Counter-ions that a name gives are not always drawn. A number with no mark means an inactive call.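 Rule for the calls: for the amine columns active = adjusted P below 0.05 in both replicates with a change the same way and a mean fold change under 0.8 or over 1.25; inactive = the rest.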
System: Klebsiella aerogenes DSM 30053
Assay: fold change of Histamine concentration vs plate DMSO controls (fold change (ratio)); higher = more amine produced, active = hit call of the paper (significant change in both replicates, either direction)
Settings: incubation time: 27 h, anaerobic, 37 °C
Procedure, shortened: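 Amine values are fold changes relative to DMSO-only wells on the same plate. They derive from 27 h, 37 °C anaerobic mGAM cultures of four gut bacterial strains in 80 µL wells, dosed at 20 µM final, or 50 µM final for sweeteners. Extraction of the whole culture, LC–triple-quadrupole MS in dynamic MRM mode, external calibration curves and within-batch drift correction were used, with 2 biological replicates averaged.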

In order of falling “fold change of Histamine concentration” value:
1. Cc1cc(C(C)(C)CC(C)(C)C)ccc1OCCOCC[N+](C)(C)Cc1ccccc1 [Methyl benzethonium chloride] (20 µM)  1.11
2. C=C[C@H]1CN2CC[C@H]1C[C@@H]2[C@@H](O)c1ccnc2ccc(OC)cc12 [Quinidine hydrochloride monohydrate] (20 µM)  1.11
3. CCOC(=O)C1=C(COCCN)NC(C)=C(C(=O)OC)C1c1ccccc1Cl (centres undefined) [Amlodipine] (20 µM)  1.08
4. Cc1noc(NS(=O)(=O)c2ccc(N)cc2)c1C [Sulfisoxazole] (20 µM)  1.07
5. O=C1CN(/N=C/c2ccc([N+](=O)[O-])o2)C(=O)N1 [Nitrofurantoin] (20 µM)  1.07
6. Nc1ccn([C@@H]2CS[C@H](CO)O2)c(=O)n1 [Lamivudine] (20 µM)  1.06
7. CCc1c2c(nc3ccc(OC(=O)N4CCC(N5CCCCC5)CC4)cc13)-c1cc3c(c(=O)n1C2)COC(=O)[C@]3(O)CC [Irinotecan hydrochloride trihydrate] (20 µM)  1.03
8. Nc1ncn(C2OC(CO)C(O)C2O)c(=O)n1 (centres undefined) [Azacytidine-5] (20 µM)  1.03
9. O=C(O)CCNC(=O)c1ccccc1 [Betamipron] (20 µM)  1.02
10. Nc1nc2c(ncn2COCCO)c(=O)[nH]1 [Acyclovir] (20 µM)  1.02
11. COc1cc2nc(N3CCN(C(=O)c4ccco4)CC3)nc(N)c2cc1OC [Prazosin hydrochloride] (20 µM)  1.01
12. CC[C@]12CCCN3CCc4c(n(c5ccccc45)[C@@](O)(C(=O)OC)C1)[C@@H]32 [Vincamine] (20 µM)  1.01
13. Cc1ccc(NC(=O)c2ccc(CN3CCN(C)CC3)cc2)cc1Nc1nccc(-c2cccnc2)n1 [Imatinib] (20 µM)  1.01
14. C[C@H](CS)C(=O)N1CCC[C@H]1C(=O)O [Captopril] (20 µM)  1.01
15. CN(CCOc1ccc(NS(C)(=O)=O)cc1)CCc1ccc(NS(C)(=O)=O)cc1 [Dofetilide] (20 µM)  1
16. CC(C)/N=c1\cc2n(-c3ccc(Cl)cc3)c3ccccc3nc-2cc1Nc1ccc(Cl)cc1 [Clofazimine] (20 µM)  0.999
17. CC(=O)Nc1ccc(O)cc1 [Acetaminophen] (20 µM)  0.998
18. CCCCCCCCNC(C)C(O)c1ccc(SC(C)C)cc1 (centres undefined) [Suloctidil] (20 µM)  0.987
19. CCOC(=O)C1=C(C)NC(C)=C(C(=O)OC)C1c1cccc(Cl)c1Cl (centres undefined) [Felodipine] (20 µM)  0.96
20. O=C1C(CC[S+]([O-])c2ccccc2)C(=O)N(c2ccccc2)N1c1ccccc1 (centres undefined) [Sulfinpyrazone] (20 µM)  0.959
21. COc1ccc(CCN(C)CCCC(C#N)(c2ccc(OC)c(OC)c2)C(C)C)cc1OC (centres undefined) [Verapamil hydrochloride] (20 µM)  0.942
22. CC(C)(c1cc(Br)c(O)c(Br)c1)c1cc(Br)c(O)c(Br)c1 (20 µM)  0.929
23. CN(C)CCCN1c2ccccc2CCc2ccccc21 [Imipramine hydrochloride] (20 µM)  0.866
24. C[C@H]1[C@H](NC(=O)/C(=N\OC(C)(C)C(=O)O)c2csc(N)n2)C(=O)N1S(=O)(=O)O [Aztreonam] (20 µM)  0.865
25. Cc1nnc(SCC2=C(C(=O)O)N3C(=O)[C@@H](NC(=O)Cn4cnnn4)[C@H]3SC2)s1 [Cefazolin sodium salt] (20 µM)  0.645

With `CCN1CCN(C(=O)N[C@@H](C(=O)N[C@@H]2C(=O)N3C(C(=O)O)=C(CSc4nnnn4C)CS[C@H]23)c2ccc(O)cc2)C(=O)C1=O` [Cefoperazone dihydrate] (20 µM) the “fold change of Histamine concentration” value was 0.472 (active).
With `O=C(O)c1cn(C2CC2)c2cc(N3CCNCC3)c(F)cc2c1=O` [Ciprofloxacin hydrochloride monohydrate] (20 µM) the “fold change of Histamine concentration” value was 0.0661 (active).
`CCn1cc(C(=O)O)c(=O)c2cc(F)c(N3CCN(C)CC3)cc21` [Pefloxacin] (20 µM) was tested, and the “fold change of Histamine concentration” value was 0.127 (active).
`COc1cc(Cc2cnc(N)nc2N)cc(OC)c1OC` [Trimethoprim] (20 µM) was tested, and the “fold change of Histamine concentration” value was 0.522 (active).

— the supplement of paper PMC12494721
